According to the supplement of paper PMC3545927:
Some of the results follow. The true hit rate is not given.

B1: HC408 (peptide)
chain: CAGIVPAKSVAGNASASA
B2: HC2544 (peptide)
chain: CASTPCSAILAGNASASA
B3: FS-3133 (peptide)
chain: CARWRRSDILAGNASASA
B4: FS-2846 (peptide)
chain: CARWRRVAVGAGNASASA
B5: FS-2111 (peptide)
chain: CARWRRSAPGAGNASASA
B6: HC2558 (peptide)
chain: CASTPCSATLAGNASASA
B7: FS-3132 (peptide)
chain: CARWRRHQEGAGNASASA
B8: HC298 (peptide)
chain: CALYVGDLCGAGNASASA
B9: HC438 (peptide)
chain: CAMNSTGFTKAGNASASA
B10: HC1332 (peptide)
chain: CAALAELATRAGNASASA
B11: FS-2175 (peptide)
chain: CARQVRYLEKAGNASASA
B12: FS-1769 (peptide)
chain: CARQRRALEKAGNASASA
B13: FS-2510 (peptide)
chain: CARQRRALERAGNASASA
B14: FS-2761 (peptide)
chain: CARQRRGEERAGNASASA
B15: FS-2173 (peptide)
chain: CARQRRDLLNAGNASASA
B16: FS-2584 (peptide)
chain: CARQKKAAEKAGNASASA
B17: HC2376 (peptide)
chain: CAEVPCHGPSAGNASASA
B18: HC1412 (peptide)
chain: CALSVEEACSAGNASASA
B19: FS-849 (peptide)
chain: CAQRHRQGRVAGNASASA
B20: FS-1258 (peptide)
chain: CARHRRPRRVAGNASASA
B21: FS-499 (peptide)
chain: CASHRRQRRVAGNASASA
B22: FS-36 (peptide)
chain: CAISRRQRRVAGNASASA
B23: FS-121 (peptide)
chain: CADIARARRVAGNASASA
B24: FS-1495 (peptide)
chain: CATNNRKIRVAGNASASA
B25: FS-677 (peptide)
chain: CAKNQRKIRIAGNASASA
B26: HC157 (peptide)
chain: CAEVVTYTWVAGNASASA
B27: FS-3143 (peptide)
chain: CAVRRRAADQAGNASASA
B28: FS-1662 (peptide)
chain: CAVRRRVQRMAGNASASA
B29: FS-1816 (peptide)
chain: CAVVARSVNGAGNASASA
B30: HC1115 (peptide)
chain: CAGEGAVQWMAGNASASA
B31: HC278 (peptide)
chain: CAASRCWVAMAGNASASA
B32: FS-2856 (peptide)
chain: CAVRRRSVQQAGNASASA
B33: HC2324 (peptide)
chain: CAEIPCHRPSAGNASASA
B34: FS-3046 (peptide)
chain: CARRFRAALGAGNASASA
B35: FS-1073 (peptide)
chain: CARRFRPRRSAGNASASA
B36: HC1300 (peptide)
chain: CARRFAQALPAGNASASA
B37: FS-1072 (peptide)
chain: CARRFRPRRFAGNASASA
B38: FS-820 (peptide)
chain: CALHQRVRRFAGNASASA
B39: FS-58 (peptide)
chain: CALRTRPRRFAGNASASA
B40: HC1469 (peptide)
chain: CAPGQRVEFLAGNASASA
B41: HC44 (peptide)
chain: CATTPLSGSWAGNASASA
B42: HC2582 (peptide)
chain: CASTPCSAHQAGNASASA
B43: HC650 (peptide)
chain: CAMETKLITWAGNASASA

Molecular target: furin, P09958
Test: furin cleavage Z-score vs untreated control; higher = more cleavage, active = 3.5 or more, inactive = 1 or less, 8 variable residues between constant flanks
Method in brief: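 In 50 mM HEPES pH 7.5 with CaCl2 and NaCl, purified furin was incubated with bead-anchored 8-mer peptide–cDNA fusions at 1:10 enzyme:substrate in 0.01 ml. Incubation times were 7.5, 15 and 30 min. DNA set free by cleavage was adapter-tagged by PCR and sequenced, with read counts taken as abundance. Log counts relative to furin-free reactions, after lowess adjustment and median absolute deviation scaling, form the cleavage Z-score.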

Sequence of furin, P09958 (P09958 whole entry): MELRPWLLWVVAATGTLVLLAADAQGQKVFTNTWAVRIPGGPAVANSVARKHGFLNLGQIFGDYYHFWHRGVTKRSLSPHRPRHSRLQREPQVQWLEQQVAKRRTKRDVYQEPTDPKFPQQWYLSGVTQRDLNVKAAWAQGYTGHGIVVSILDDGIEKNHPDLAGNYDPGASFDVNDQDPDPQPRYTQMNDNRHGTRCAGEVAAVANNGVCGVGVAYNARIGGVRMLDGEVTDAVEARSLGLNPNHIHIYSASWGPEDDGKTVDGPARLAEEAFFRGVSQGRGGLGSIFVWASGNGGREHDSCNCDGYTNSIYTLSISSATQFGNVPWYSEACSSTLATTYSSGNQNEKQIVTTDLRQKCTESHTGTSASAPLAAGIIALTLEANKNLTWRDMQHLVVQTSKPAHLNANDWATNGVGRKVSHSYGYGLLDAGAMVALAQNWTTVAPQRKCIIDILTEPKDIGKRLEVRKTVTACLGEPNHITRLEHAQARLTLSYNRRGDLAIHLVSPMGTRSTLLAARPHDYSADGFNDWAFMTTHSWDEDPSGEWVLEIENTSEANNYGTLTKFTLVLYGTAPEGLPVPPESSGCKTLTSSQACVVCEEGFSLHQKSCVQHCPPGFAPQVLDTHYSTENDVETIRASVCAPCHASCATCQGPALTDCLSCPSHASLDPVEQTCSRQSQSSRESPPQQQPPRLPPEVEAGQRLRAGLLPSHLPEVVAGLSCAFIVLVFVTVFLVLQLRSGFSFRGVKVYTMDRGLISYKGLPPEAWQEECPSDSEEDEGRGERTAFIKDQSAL

Sequence | furin cleavage Z-score (7.5 min) | furin cleavage Z-score (15 min) | furin cleavage Z-score (30 min)
B1 | -0.985 (inactive) | 0.152 (inactive) | 0.898 (inactive)
B2 | 1.05 | 1.22 | 0.242 (inactive)
B3 | 1.69 | 5.44 (active) | 6.95 (active)
B4 | 0.992 (inactive) | 1.04 | 3.3
B5 | 8.14 (active) | 8.62 (active) | 5.76 (active)
B6 | 0.0385 (inactive) | -0.233 (inactive) | -0.615 (inactive)
B7 | 0.592 (inactive) | 1.08 | 1.98
B8 | -1.6 (inactive) | -0.331 (inactive) | -1.76 (inactive)
B9 | 0.142 (inactive) | -0.334 (inactive) | 0.353 (inactive)
B10 | -0.307 (inactive) | -0.0975 (inactive) | -0.283 (inactive)
B11 | 0.662 (inactive) | 1.05 | 1.72
B12 | 5.5 (active) | 5.75 (active) | 6.8 (active)
B13 | 7.27 (active) | 9.89 (active) | 9.73 (active)
B14 | 2.18 | 0.285 (inactive) | 0.208 (inactive)
B15 | 6.3 (active) | 11.7 (active) | 11.3 (active)
B16 | -1.07 (inactive) | -0.974 (inactive) | 1.2
B17 | -0.0304 (inactive) | 0.46 (inactive) | -1.34 (inactive)
B18 | -1.32 (inactive) | 0.888 (inactive) | -0.38 (inactive)
B19 | -0.109 (inactive) | 1.55 | 0.481 (inactive)
B20 | 3.43 | 4.61 (active) | 4.95 (active)
B21 | 7.8 (active) | 8.25 (active) | 6.5 (active)
B22 | 5.61 (active) | 5.68 (active) | 6.35 (active)

Sequence | furin cleavage Z-score (7.5 min) | furin cleavage Z-score (15 min) | furin cleavage Z-score (30 min)
B23 | -0.464 (inactive) | -0.299 (inactive) | 0.591 (inactive)
B24 | 2.37 | 4.37 (active) | 4.34 (active)
B25 | -0.0796 (inactive) | 0.212 (inactive) | 1.01
B26 | -1.14 (inactive) | -2.61 (inactive) | -1.31 (inactive)
B27 | -0.697 (inactive) | 0.216 (inactive) | 1.49
B28 | 9.65 (active) | 8.64 (active) | 6.99 (active)
B29 | -0.0409 (inactive) | 0.74 (inactive) | 1.63
B30 | -1.9 (inactive) | -0.502 (inactive) | -1.06 (inactive)
B31 | 1.39 | -0.873 (inactive) | 1.5
B32 | 3.6 (active) | 4.13 (active) | 4.51 (active)
B33 | 1.27 | 0.0659 (inactive) | -0.381 (inactive)
B34 | -0.151 (inactive) | -1.57 (inactive) | 1.09
B35 | 10.2 (active) | 9.93 (active) | 8.02 (active)
B36 | 0.481 (inactive) | 1.31 | -0.76 (inactive)
B37 | 9 (active) | 10.6 (active) | 9.46 (active)
B38 | 8.84 (active) | 10.6 (active) | 9.12 (active)
B39 | 10.2 (active) | 12.6 (active) | 10.4 (active)
B40 | -0.0222 (inactive) | -0.699 (inactive) | -1.16 (inactive)
B41 | -0.768 (inactive) | -0.103 (inactive) | 0.0356 (inactive)
B42 | -0.092 (inactive) | -1.41 (inactive) | -0.516 (inactive)
B43 | -0.69 (inactive) | -0.554 (inactive) | -0.78 (inactive)
